Source: PubChem BioAssay
CRFBP-R2 agonist = CRF-BP/CRF-R2 complex agonism; activation, % at 13.2 µM; actives 0.46% (n = 350,000); HEK293 CRF-R2/CRF-BP, calcium dye fluorescence (FLIPR); percent of saturating CRF peptide response; AID 588473;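 active = activation of at least 50%, plus an integration ratio under a set limit after plate pattern correction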
CRFR2-BP antag = blocks CRF-induced signaling of the CRF-BP/CRF-R2 complex; HEK293 CRF-R2/CRF-BP, CRF-induced calcium fluorescence; inhibition, % at 11.8 µM; actives 0.59% (n = 350,000);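 active = inhibition of the ligand-induced calcium signal above about 50% at the single tested concentration, limit read from the data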
Cardiac RTF inh = cardiac RTF calcium desensitization | P19429+P45379 | inhibition, % at 7.15 µM | actives 0.12% (n = 340,000) | IANBD-labeled cardiac RTF, Ca2+ fluorescence;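 active = inhibition above the mean inhibition of all tested compounds plus 3 SD, cut at about 17% in these data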;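 also: assay run at fixed EC70 calcium of 1.6 mM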
IDE inh = inhibits human insulin-degrading enzyme in HEK cells; P14735; inhibition, % at 5.59 µM; FAbetaB cleavage, fluorescence polarization; AID 434962; actives 0.41% (n = 320,000);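 active = percent inhibition above the average of all tested compounds plus 3 SD, set per screening campaign, cut at about 16% in these data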;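 also: IDE supplied by intact live HEK cells; FP after avidin binding of uncleaved biotin substrate so inhibition keeps polarization high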
RTF Ca sens act = cardiac RTF calcium sensitization | IANBD-labeled TnC RTF fluorescence at EC20 calcium; 0% EC20 calcium, 100% full calcium | activation, % at 7.2 µM | actives 0.24% (n = 340,000);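 active = activation above the mean over all tested compounds plus 3 SD, cut at about 30% in these data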;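 also: rise in fluorescence read as greater calcium sensitivity of cardiac thin filaments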
IDE cell activ = activators of human insulin-degrading enzyme in cells; activation, % at 5.96 µM; HEK cells, FAbeta-B cleavage, fluorescence polarization; 0% vehicle, 100% cell-free pure enzyme wells; actives 0.073% (n = 340,000);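 active = activation above the mean of all tested compounds plus 3 SD, set per screening campaign, cut at about 17% in these data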
Hits are given with their value; n = inactive; x = not tested or not shown. Sampled rows, rich in hits. Any-hit rate of the full collection: about 1.5%.

SMILES | CRFBP-R2 agonist | CRFR2-BP antag | Cardiac RTF inh | IDE inh | RTF Ca sens act | IDE cell activ
Cn1c(=O)c(Nc2ccc(O)cc2)c2c3c(cccc31)C(=O)c1ccccc1-2 | n | n | n | n | 49.6 | n
COc1cccc2c1C(=O)c1c(O)c3c(c(O)c1C2=O)C[C@@](O)(C(=O)CO)C[C@@H]3OC1CC(N)C(O)C(C)O1 (some centres undefined) | 74.0 | n | n | x | 115.3 | n
Cc1cc(S(=O)(=O)N2CCCC(N(C)CCc3ccccn3)C2)c(C)cc1Cl (centres undefined) | n | n | n | n | n | n
CC(C)C(NS(=O)(=O)c1ccc2c(c1)oc(=O)n2C)C(=O)N1CCN(C2CCCCC2)CC1 (centres undefined) | n | 58 | n | n | n | n
CCCOc1ccc(C(=O)N2CCN(c3ccc(NC(=O)CC)cc3Cl)CC2)cc1 | n | 61.7 | n | n | n | n
O=C(C1=NN(c2ccccc2)C(=O)CC1)N1CCc2ccccc2C1 | n | n | n | n | n | n
Cc1ccc2c(c1)[nH]c1c(=O)n(Cc3ccco3)cnc12 | 84 | n | n | n | n | n
CCN(CC)c1ccc(C=Nc2ccc(C)cc2)c(O)c1 | n | n | n | n | n | n
COC(=O)C1=C(C)NC(C)=C(C(=O)OC)C1/C=C/c1ccccc1 | n | 53 | n | n | n | n
Cc1ccc(Cn2nnc3c(=O)[nH]c(C4CCN(S(=O)(=O)c5ccccc5)CC4)nc32)cc1 | n | n | n | n | n | n
N#Cc1c(Cl)nc2c(c1C#N)CCCC2 | n | 106.9 | n | n | n | n
Cc1ccccc1N(CC(=O)NC1CCCCC1)C(=O)CNC(=O)c1cccs1 | n | n | n | n | n | n
CCN1CC=C2C(C#N)=C(N)C(C#N)(C#N)C(c3cc(Cl)ccc3Cl)C2C1 (centres undefined) | n | n | n | n | 39.2 | n
COC(=O)[C@@H](CC(C)C)NS(=O)(=O)N(Cc1ccccc1)[C@@H](CC(C)C)C(=O)OC | n | n | n | n | n | n
Cc1ccc(OCC(=O)Nc2ccc([N+](=O)[O-])cn2)cc1C | n | 51.5 | n | n | n | n
Nc1ccc(S(=O)(=O)Nc2ccc(Cl)nn2)cc1 | n | 54 | n | n | n | n
CC1=NOC(=O)/C1=C\c1ccc(-c2cc(Cl)ccc2Cl)o1 | 116.5 | n | n | n | n | n
CCCCN(C)Cc1cc(=O)oc2ccc3ccccc3c12 | n | n | n | n | n | n
COc1cccc(N2CCN(CC(=O)NC(=O)NC3CCCCC3)CC2)c1 | n | n | n | x | n | n
Cn1c(=O)n(C)c2cc(/C=C(/C#N)C(=O)NCc3ccco3)ccc21 | n | n | n | n | n | n
CCOC(=O)C1CCN(C(=O)COC(=O)CSc2ccccc2C)CC1 | n | n | n | n | n | n
COc1ccc(CNC(=O)C2(c3ccc(Cl)cc3)CC2)cc1 | n | 60.9 | n | n | n | n
O=C(O)CCN1C(=O)c2ccc(NC(=O)CCc3ccccc3)cc2C1=O | n | n | n | n | n | n
Cc1ccc(CN2CC(=O)N3[C@H]4c5cc(Cl)ccc5OC[C@@H]4[C@H](c4ccccc4)[C@]3(C)C2=O)cc1 | n | 72.2 | n | n | n | n
O=c1c(Cl)c2oc3ccccc3nc-2c2ccccc12 | 207.2 | n | n | n | n | n
SMILES | CRFBP-R2 agonist | CRFR2-BP antag | Cardiac RTF inh | IDE inh | RTF Ca sens act | IDE cell activ
CC(C)C[C@H]1CN=C(Nc2ccccc2)N1CCc1cccc(F)c1 | 125.3 | n | n | n | n | n
O=C(C[C@H]1C[C@H](C(=O)N2CCOCC2)[C@@]2(CCC3CCCC3)c3[nH]c4ccc(Cl)cc4c3CCN2C1=O)NCCN1CCOCC1 | 88.4 | n | n | x | n | n
Cc1cc(C)nc(SCCCNCc2ccc(Br)cc2)n1 | n | n | n | n | 32 | n
Cc1[nH]c2ccccc2c1SCc1nnc(SCc2ccccc2)n1C | n | 114.5 | n | n | n | n
O=S(=O)(Nc1nc2ccccc2s1)c1cc(F)ccc1F | n | n | n | n | n | n
CCOc1ccc(NS(=O)(=O)c2ccc3c(c2)n(C)c(=O)n3C)cc1 | n | n | n | n | n | n
COc1cccc(N=C2NC(=O)/C(=C/c3cc([N+](=O)[O-])ccc3O)S2)c1 | n | n | n | n | n | n
O/C(=C\c1nc2ccccc2nc1/C=C(\O)c1ccccc1)c1ccccc1 | n | 84 | n | n | n | n
O=c1c2ccccc2c(-c2ccc(O)cc2)nn1-c1cccc(C(F)(F)F)c1 | n | 57.1 | n | n | n | n
Cc1cccc(CCN2C(Nc3ccccc3)=NC[C@@H]2CC(C)C)c1 | 110.7 | n | n | n | n | n
Cc1nc2c(s1)sc1ccccc12 | n | 51 | n | n | n | n
CN1CCN(C(=O)c2ccc(CNS(=O)(=O)c3cccc(Cl)c3)cc2)CC1 | n | n | n | x | n | n
CCOC(=O)C1CCN(C(=O)C2CCCN(c3ncnc4c3nc3n4CCCCC3)C2)CC1 (centres undefined) | n | n | n | n | n | n
Cc1c(C(c2ccc(N(C)C)cc2)c2c(C)n(C)n(-c3ccccc3)c2=O)c(=O)n(-c2ccccc2)n1C | n | 53.6 | n | n | n | n
CCC(C)[C@H](NC(=O)N1CCC(C)CC1)C(=O)OC (some centres undefined) | n | n | n | n | 44 | n
O=C(CSc1nnc(C2CCCCC2)o1)Nc1ccccc1Cl | n | n | n | n | n | n
CCOC(=O)c1cc(OC(=O)Cc2ccc(OC)c(S(=O)(=O)N3CCOCC3)c2)cc(C(=O)OCC)c1 | n | n | x | x | x | x
N#Cc1ccccc1CN1C(=O)S/C(=C/c2cccn2-c2ccc(C(=O)O)cc2)C1=O | n | n | n | n | n | n
CC1=CN2C(=N)/C(=C/c3ccco3)C(=O)N=C2S1 | n | n | n | n | n | n
CCc1cc2c(SCC(=O)N3CCN(C(=O)c4cccs4)CC3)ncnc2s1 | n | n | x | x | x | x
CCCCn1c(=NC(C)=O)c(C#N)cc2c(=O)n3cccc(C)c3nc21 | n | n | n | n | n | n
O=C(CCN1C(=O)C2CC=CCC2C1=O)Nc1cc(C(F)(F)F)ccc1N1CCCC1 (centres undefined) | n | n | n | n | n | n
CC(C)N1CC=C2C(C#N)=C(N)C(C#N)(C#N)[C@H](c3ccoc3)[C@H]2C1 | x | x | x | n | x | x
Cc1[nH]c2ccccc2c1SCc1nnc(SCc2ccc(Cl)cc2)n1C | n | n | n | n | n | n
C=CCn1c(SCC(=O)Nc2cccc(S(N)(=O)=O)c2)nnc1C1CCCCC1 | n | n | n | n | n | n
Cc1ccc(OCc2cc(C(=O)N3CCN(CC(=O)NC(C)C)CC3)no2)cn1 | n | 72 | n | n | n | n
CCS(=O)(=O)C1=NN2C(=N)/C(=C\c3ccc(OCCOc4cccc(OC)c4)c(OC)c3)C(=O)N=C2S1 | n | 53 | n | n | n | n
Cc1ccc(O)c(C(=O)c2cc(C#N)c(=O)n(Cc3ccccc3)c2)c1 | n | n | n | n | n | n
